This note sets out measurements from PubChem BioAssay (NCI).

About 79,000 compounds went through this panel and 15% of them were active in at least one assay; those are over-represented in the sample as a whole. A number with no mark means an inactive call. Active and inactive are the calls of the source. Cut-off read from the data, not from the text of the source: active = growth inhibition above about 70%; inactive = the rest. Where a SMILES comes first, the peptide text is derived from it. [ ]: non-standard residue; d: D form. ξ: configuration not given here. ξP = O=C(O)C1CCCN1

Assay [1] in a line: NCI Yeast Anticancer Drug Screen. Data for the rad50 strain (AID 155).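 Note: 0% = growth of vehicle-only cultures of the same strain.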 As to conditions: S. cerevisiae rad50 strain growth inhibition; at 50.0 µM; hits give high values. A digest of the protocol:
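Cells are treated with compound, grown, and their growth is then scored against vehicle-only cultures of the same repair-deficient yeast strain.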

A short description of assay [2]: NCI Yeast Anticancer Drug Screen. Data for the mec2-1 strain (AID 157). The following applies: S. cerevisiae mec2-1 strain, at 50.0 µM, hits give high values. A digest of the protocol:
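Each compound was tested on mec2-1 yeast, a strain altered in DNA damage repair or cell cycle control. Growth inhibition is reported relative to vehicle.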

A short description of assay [3]: NCI Yeast Anticancer Drug Screen. Data for the sgs1 mgt1 strain (AID 161).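 Note: 0% = growth of cultures given vehicle only.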 The following applies: S. cerevisiae sgs1 mgt1 strain, at 50.0 µM, hits give high values. The method, boiled down: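 Read-out: growth inhibition vs vehicle controls. Cells: mutant yeast strain deficient in DNA damage repair.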
Assay [4] is described as follows: NCI Yeast Anticancer Drug Screen. Data for the cln2 rad14 strain (AID 165).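 Note: 0% = growth equal to vehicle treated cultures.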 As to conditions: S. cerevisiae cln2 rad14 strain, at 50.0 µM, hits give high values. A digest of the protocol: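 Test compounds were added to cln2 rad14 yeast cultures; inhibition of growth was then determined by comparison with vehicle treatment.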
Assay [5] can be described thus: NCI Yeast Anticancer Drug Screen. Data for the bub3 strain (AID 167). The following applies: S. cerevisiae bub3 mutant strain, at 50.0 µM, hits give high values. A digest of the protocol:
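Part of a panel of yeast mutants defective in DNA damage repair or cell cycle regulation. Each strain is grown with compound, and inhibition is calculated relative to solvent-treated cultures.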

Assay [6] is described as follows: NCI Yeast Anticancer Drug Screen. Data for the mlh1 rad18 strain (AID 175). The following applies: S. cerevisiae mlh1 rad18 strain growth inhibition; at 50.0 µM; hits give high values. The method, boiled down:
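Inhibition values reflect reduced growth of mutant yeast versus vehicle-treated controls following compound exposure; the mutations affect DNA damage repair.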

`CS(=O)(=O)C(c1nc2n(c1O)C(=N)N=N2)c1nc2n(c1O)C(=N)N=N2` (stereo not drawn): the growth inhibition in assay [1] is -3.2%; in assay [2], 12.1%; in assay [3], -6.15%; in assay [4], -17.1%; in assay [5] it was -5.2%; in assay [6] it was 9.8%.
For `CC(=O)N1c2ccccc2C(C)(C)C1O` (stereo not drawn), the growth inhibition in assay [1] was 6.85%; in assay [2] it was 17.1%; in assay [3], -3.55%; in assay [4] it was -13.7%; in assay [5] it was -12.4%; in assay [6], 3.7%.
As for `O=[N+]([O-])c1ccc(/C(=C/c2ccc(F)cc2)S(=O)(=O)c2ccccc2)o1`, the growth inhibition in assay [1] was 37.4%; in assay [2], 19.4%; in assay [3], 50.3%; in assay [4], -0.65%; in assay [5], 8.4%; in assay [6] it was 39.4%.
For the molecule `COc1ccc(C2c3cc4c(cc3OC3(N5CCCC5)CCCC23)OCO4)c(OC)c1` (stereo not drawn), the growth inhibition was 0.85% in assay [1]; -6.8% in assay [2]; -1.5% in assay [3]; 14.2% in assay [4]; 15.2% in assay [5]; 11.6% in assay [6].
Regarding `CCCCCCCCCCCCCCCCCC(=O)OCC1OC(OC)C(NC(=O)N(CCCl)N=O)C(O)C1O` (stereo not drawn), the growth inhibition in assay [1] is 16.3%; in assay [2], -6.85%; in assay [3] it was -4.8%; in assay [4], 13.7%; in assay [5], 21.4%; in assay [6], 9.15%.
Take `N=C(N)c1ccc(C(=N)N)cc1`: the growth inhibition was -16.4% in assay [1]; -14.3% in assay [2]; -20.3% in assay [3]; -0.35% in assay [4]; -0.75% in assay [5]; -33.2% in assay [6].
For `Nc1nc(C(F)(F)F)nc(N)c1N`, the growth inhibition in assay [1] is 7.6%; in assay [2] it was 11%; in assay [3], 15.1%; in assay [4] it was 3.2%; in assay [5], -5.95%; in assay [6] it was 14.6%.
Regarding `COC1=CC(=O)C(Cc2ccc3c(c2)OCO3)=CC1=O`, the growth inhibition in assay [1] was 13.2%; in assay [2], 24.6%; in assay [3] it was 15.7%; in assay [4], -9.45%; in assay [5], 3.1%; in assay [6], 34.5%.
`O=C(OCCCl)Oc1c(Cl)cc([N+](=O)[O-])cc1[N+](=O)[O-]`: the growth inhibition is 99.6% (active) in assay [1]; 99.8% (active) in assay [2]; 99.7% (active) in assay [3]; 99% (active) in assay [4]; 99.2% (active) in assay [5]; 99.5% (active) in assay [6].
As to `CN=C(NN)NS(=O)(=O)c1cc(C)c(Cl)cc1S`, the growth inhibition was -12.6% in assay [1]; -22.8% in assay [2]; -11.7% in assay [3]; -10.9% in assay [4]; 3.4% in assay [5]; 7.05% in assay [6].
`COc1ccc(S(=O)(=O)/N=C(/C2CC3=CCC4C5CCC(=O)C5(C)CC(=O)C4C3(C)C2)N2CCCC2)cc1` (stereo not drawn): the growth inhibition was 5.75% in assay [1]; 4.9% in assay [2]; 1.85% in assay [3]; -11.6% in assay [4]; -1.35% in assay [5]; -18% in assay [6].
On to `Cc1ccc(S(=O)(=O)N/N=C2/CC3CCC2C3)cc1` (stereo not drawn), for which the growth inhibition in assay [1] was 5%; in assay [2], 1.3%; in assay [3] it was -19.7%; in assay [4], -9.4%; in assay [5] it was 17.3%; in assay [6] it was -15.3%.
Consider `CN1C(=O)N(C)C(=O)C(C)(NS(=O)(=O)c2ccc(NC(=O)CCC(=O)O)cc2)C1=O`, for which the growth inhibition in assay [1] is 17.6%; in assay [2] it was 11.6%; in assay [3], 12.2%; in assay [4], 16.1%; in assay [5] it was 0.95%; in assay [6] it was 24.3%.
Take `CC1(C)OC2C3COc4nc5c(N)ncnc5n4C(O3)C2O1` (stereo not drawn): the growth inhibition in assay [1] is -6%; in assay [2], -5.2%; in assay [3], -8.85%; in assay [4] it was -5.05%; in assay [5], -8.1%; in assay [6], -9.9%.
As to `c1ccc(CCCCc2ccc(CCCCc3ccccc3)cc2)cc1`, the growth inhibition in assay [1] is 12.2%; in assay [2] it was -3.55%; in assay [3] it was -2.45%; in assay [4] it was -6.35%; in assay [5], -2.2%; in assay [6] it was 6.1%.
As for `CCOC(=O)C1=C(Nc2ccc(F)cc2)C(=O)N(C(C)(C)C)C1`, the growth inhibition in assay [1] was 8.05%; in assay [2], 1.3%; in assay [3], 27.5%; in assay [4], 6.35%; in assay [5] it was 31.4%; in assay [6] it was 21.6%.
On to `Cc1ccccc1SC(c1ccccc1)(c1ccccc1)c1ccccc1`, for which the growth inhibition is -11.2% in assay [1]; -25.3% in assay [2]; -0.2% in assay [3]; -6.55% in assay [4]; -6.1% in assay [5]; -37.8% in assay [6].
Regarding `O=C(Nc1ccc(F)c([N+](=O)[O-])c1)N(Cc1ccccc1)c1ccccc1`, the growth inhibition was 8.05% in assay [1]; 1.05% in assay [2]; 1.55% in assay [3]; 5.95% in assay [4]; 26.9% in assay [5]; 16.9% in assay [6].
Turning to `NCC(=O)N1CCCC1C(=O)NCC(=O)NCC(=O)O` (stereo not drawn) (H-G[ξP]GG-OH), the growth inhibition in assay [1] was 11.6%; in assay [2], 0.95%; in assay [3] it was 4.8%; in assay [4], -32%; in assay [5], -16.9%; in assay [6], 3.15%.
For the molecule `O=C(Nc1ccccc1)C(=O)Nc1ccccc1`, the growth inhibition in assay [1] was 5.4%; in assay [2], -18.1%; in assay [3], -8.05%; in assay [4] it was -12.7%; in assay [5] it was -10.9%; in assay [6] it was -4.25%.
Consider `Cc1ccc(N=Nc2ccc(C)cc2NC(=O)c2ccc(Cl)c(Cl)c2)cc1`, for which the growth inhibition is -9.6% in assay [1]; -11.2% in assay [2]; -12% in assay [3]; -13.1% in assay [4]; 7.8% in assay [5]; -20.4% in assay [6].
For `OCC(CO)=C1c2ccccc2-c2ccccc21`, the growth inhibition was 11% in assay [1]; -6.2% in assay [2]; -8.15% in assay [3]; -28.8% in assay [4]; -1.5% in assay [5]; 5.55% in assay [6].
For the molecule `COC(=O)C(O)c1ccc(C(C)C)cc1` (stereo not drawn), the growth inhibition in assay [1] is -34.5%; in assay [2] it was -18.6%; in assay [3], -13.9%; in assay [4] it was -33.2%; in assay [5] it was -26.4%; in assay [6], -9.2%.
On to `COc1cc(Cl)c(CC(=O)c2c[nH]c3ccccc23)cc1OC`, for which the growth inhibition was 10.6% in assay [1]; -27.1% in assay [2]; -17.8% in assay [3]; -31.7% in assay [4]; -29.2% in assay [5]; 20.6% in assay [6].
For `NC(=O)C(=CNC(=S)Nc1ccc(S(N)(=O)=O)cc1)C(N)=O`, the growth inhibition was -10.1% in assay [1]; -31.1% in assay [2]; -16.4% in assay [3]; 2.9% in assay [4]; -10.4% in assay [5]; 0.5% in assay [6].
As for `CC(O)C1CC1` (stereo not drawn), the growth inhibition is -17% in assay [1]; -40.8% in assay [2]; 9.3% in assay [3]; 1.65% in assay [4]; -2.2% in assay [5]; -5.7% in assay [6].
Turning to `N#CC1C2CCC(C2)C1CCCN` (stereo not drawn), the growth inhibition in assay [1] is 18.4%; in assay [2] it was -8.75%; in assay [3], 6.55%; in assay [4], -81.9%; in assay [5] it was -8.05%; in assay [6], -13.8%.
For the molecule `BrC1CCC(Br)CC1` (stereo not drawn), the growth inhibition in assay [1] was 7.1%; in assay [2], -11.1%; in assay [3], -8.45%; in assay [4], -12.9%; in assay [5], -2.3%; in assay [6] it was -9.7%.
`CCCCCCCCCCCCCCCCCC(=O)CCCCCCCCCCCCCCCCC`: the growth inhibition is -17.3% in assay [1]; -21.7% in assay [2]; -6.65% in assay [3]; 13.8% in assay [4]; -6.2% in assay [5]; -16.7% in assay [6].
Turning to `[N-]=[N+]=NC(=O)c1ccc(S(=O)(=O)c2ccc(F)cc2)cc1`, the growth inhibition is 13.4% in assay [1]; 21.8% in assay [2]; 7.6% in assay [3]; 7.85% in assay [4]; 3% in assay [5]; 38.5% in assay [6].
Take `CC(=O)NC(CSCC(=O)c1ccccc1)C(=O)O` (stereo not drawn): the growth inhibition was -12.6% in assay [1]; -8% in assay [2]; -10.3% in assay [3]; -6.05% in assay [4]; -18.8% in assay [5]; -3.5% in assay [6].
In the case of `C[N+](C)(C)CCCCCC[N+](C)(C)C`, the growth inhibition in assay [1] is -31.8%; in assay [2], -15.6%; in assay [3] it was -22.9%; in assay [4], -14.2%; in assay [5], -31.7%; in assay [6], -30.2%.
`OCc1ccc(F)cc1`: the growth inhibition in assay [1] is -6.35%; in assay [2], -14.6%; in assay [3], -7.5%; in assay [4], 3.25%; in assay [5], -10.8%; in assay [6], 3.45%.
Take `CCSCCCSCCSCC`: the growth inhibition is 58.5% in assay [1]; 46.5% in assay [2]; 57.5% in assay [3]; 43.7% in assay [4]; 63.5% in assay [5]; 56% in assay [6].
With `Cn1ncc2c(=S)[nH]c(=S)[nH]c21`, the growth inhibition in assay [1] is 19.4%; in assay [2], -9.25%; in assay [3], 2.5%; in assay [4], 7.85%; in assay [5], 2.3%; in assay [6], 1.85%.
With `CCN(CC)C(=O)c1ccccc1`, the growth inhibition in assay [1] was 7.75%; in assay [2], 8.6%; in assay [3], -10.3%; in assay [4], -2.65%; in assay [5], -24.6%; in assay [6], 10.3%.
As for `Cc1ccc(-c2cc(-c3cc(-c4ccc(C)cc4)nc(N)n3)nc(N)n2)cc1`, the growth inhibition in assay [1] is 3.7%; in assay [2], -13.4%; in assay [3] it was -20.1%; in assay [4], -13.2%; in assay [5], -25.1%; in assay [6], -13%.
With `O=[N+]([O-])c1ccc(N/N=C/C(Br)(Br)Br)c([N+](=O)[O-])c1`, the growth inhibition in assay [1] is -5.85%; in assay [2] it was -0.65%; in assay [3] it was -21.2%; in assay [4], -11.9%; in assay [5], -14.4%; in assay [6] it was -27.9%.
